# Compound activity from PubChem.
# Most compounds without a hit are left out; they make up all but 10% or so of the library.
# LMNA splice mod: qHTS Assay for Modulators of Lamin A Splicing; HeLa LMNA splicing GFP/RFP minigene ratio, 48 h; Potency, µM (series often up to 46.1 µM), for the others: top-dose ratio change, negative = inhibition, usual class: inhibitors; actives 0.01% (n = 200,000); active means well fitted inhibition curve with a large enough effect in the signal ratio, with a control signal flat, not every such curve was filed as active; inconclusive means small, poorly fitted or top-dose-only effect, or effect the other way, or a change in a side signal; the % refers to the signal ratio; further: potency means the concentration at half of the fitted maximal effect
#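 S3 HeLa stable clones carrying a lamin A-EGFP splicing minigene plus DsRed2 were seeded at 600 cells/well in Opti-MEM with 2% FBS, pin-dosed and incubated 48 h at 37°C. Acumen cytometry (488 nm) gave the GFP/RFP total-intensity ratio.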
# IMPase inh: qHTS Assay for Identifying the Cell-Membrane Permeable IMPase Inhibitors; 120,000 tested, under 10 active; CHO-M1 cells, IP1 accumulation, HTRF TR-FRET ratio; inhibition (IP1 accumulation), % at 46.1 µM; Inositol monophosphatase 1 (Rattus norvegicus), P97697; active means well fitted curve in the direction sought with a large enough effect in the signal ratio, not every such curve was filed as active; inconclusive means small, poorly fitted or top-dose-only effect, or a change in a side signal; inactive means no such curve, though single readings can be large or run the other way; the % refers to the signal ratio;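 further: cells stimulated with carbachol in lithium chloride buffer; plate controls were DMSO basal wells for no effect and reference inhibitor wells for full effect; higher means more IMPase inhibition seen as more IP1 and lower FRET ratio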
# Target sequence (P97697 whole entry, looked up): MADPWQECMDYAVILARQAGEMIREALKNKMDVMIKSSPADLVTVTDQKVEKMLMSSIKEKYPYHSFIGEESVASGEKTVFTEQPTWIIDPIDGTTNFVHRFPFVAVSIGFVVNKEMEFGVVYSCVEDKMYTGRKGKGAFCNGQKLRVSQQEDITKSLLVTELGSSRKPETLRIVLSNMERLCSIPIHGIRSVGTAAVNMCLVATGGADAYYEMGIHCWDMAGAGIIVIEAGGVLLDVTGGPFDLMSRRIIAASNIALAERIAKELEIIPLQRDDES
#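 CHO-M1 cells (CHO stably expressing M1 receptor), compound up to 46 uM final, stimulated with carbachol (50 uM as added) in buffer with 50mM LiCl, pH 7.4, 30 min at 37C. Cytosolic IP1 read by TR-FRET; AC50 from Hill fits.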
# HPGD inh: qHTS Assay for Inhibitors of HPGD (15-Hydroxyprostaglandin Dehydrogenase); 15-hydroxyprostaglandin dehydrogenase [NAD(+)] (Homo sapiens), P15428; purified HPGD, NADH fluorescence kinetic, PGE2 substrate; actives 4.3% (n = 150,000); Potency, µM, for the others: top-dose activity change, negative = inhibition, most hits filed as inhibitors; AID 894, 2007; further: potency means the concentration at half of the fitted maximal effect
#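 NADH formation kinetics: reaction with 30 uM PGE2 and 1 mM NAD+ (final), 20 nM enzyme, Tris-HCl pH 8 with Tween 20, after 15 min compound preincubation at room temperature. Fluorescence change, last versus first of five reads.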
# Luc counter: Counterscreen for Luciferase (Kinase-Glo TM) Inhibition; Luciferin 4-monooxygenase (Photuris pensylvanica), Q27757; Kinase-Glo luciferase, ATP luminescence, 8 min; Potency, µM (doses to about 38.3 µM), inactives show at the highest dose activity change, negative = inhibition, hits mostly inhibitors; actives 0.28% (n = 200,000); AID 1379, 2008; active means well fitted inhibition curve with a large enough effect; inconclusive means small, poorly fitted or top-dose-only effect; further: potency means the concentration at half of the fitted maximal effect; nearly all actives have a fitted effect of over 60% in size
#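 Inhibition of Kinase-Glo luciferase light generation was assessed at 10 uM ATP in pH 7.2 imidazole buffer, with luminescence measured after eight minutes at ambient temperature.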
# ALDH1A1 inh: qHTS Assay for Inhibitors of Aldehyde Dehydrogenase 1 (ALDH1A1). Aldehyde dehydrogenase 1A1 (Homo sapiens), P00352. Purified ALDH1A1, NADH fluorescence, propionaldehyde substrate. Potency, µM (doses to about 75.3 µM), inactives show top-dose activity, negative = inhibition, most hits filed as inhibitors. actives 7.3% (n = 220,000). AID 1030, 2008;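 further: potency means the concentration at half of the fitted maximal effect; plate controls were no enzyme wells and a reference inhibitor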
# Target sequence (P00352 whole entry, looked up): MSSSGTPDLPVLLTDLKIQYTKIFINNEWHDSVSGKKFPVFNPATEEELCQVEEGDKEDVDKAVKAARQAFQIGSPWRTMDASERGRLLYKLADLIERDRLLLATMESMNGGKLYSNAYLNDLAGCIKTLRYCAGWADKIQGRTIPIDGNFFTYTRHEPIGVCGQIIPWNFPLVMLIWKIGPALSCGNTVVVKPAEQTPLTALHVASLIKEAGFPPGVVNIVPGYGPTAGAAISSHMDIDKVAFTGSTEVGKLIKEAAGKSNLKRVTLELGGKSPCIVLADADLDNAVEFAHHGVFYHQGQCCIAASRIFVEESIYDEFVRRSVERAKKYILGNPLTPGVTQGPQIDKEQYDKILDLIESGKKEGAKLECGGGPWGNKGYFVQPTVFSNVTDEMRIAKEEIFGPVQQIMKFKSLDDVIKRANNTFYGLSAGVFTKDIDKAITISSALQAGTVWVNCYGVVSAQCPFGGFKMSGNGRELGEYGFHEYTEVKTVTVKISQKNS
# PNC assembly inh: High Content Assay for Compounds that inhibit the Assembly of the Perinucleolar Compartment. actives 3.1% (n = 140,000). PC3M PTB-GFP, PNC prevalence imaging, 16 h; hits give low values. activity change (PNC), negative = inhibition, % at 10 µM;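 active means readout at or below -70, meaning at least 70% loss of cells showing the perinucleolar compartment, a nuclear body marking cancer cells; inconclusive means readout between -30 and a set limit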;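 further: plate controls were DMSO wells for no effect and camptothecin positive control wells for full effect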
#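 Read-out is percentage of cells bearing a perinucleolar compartment, from automated 20x imaging of fixed, Hoechst-stained PC3M PTB-GFP cells. Cells were seeded 4 h, then exposed 16 h to compound (23 nl of library stock) in duplicate plates.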
# Numbers without * were called inactive; ? = inconclusive; nt = no result shown; ! = repeats disagree; [ ] = another dose, or the depositor's remark. Unless noted, the call rests on the fitted dose curve; in most records, active means well fitted inhibition curve with a large enough effect (not every such curve was filed as active); inconclusive means small, poorly fitted or top-dose-only effect, or another doubt; inactive means no such curve, though single readings can be large or run the other way. Unless noted, on the % scale 0 is the no-effect control and ±100 the full control effect.
SMILES,LMNA splice mod,IMPase inh,HPGD inh,Luc counter,ALDH1A1 inh,PNC assembly inh
O=C1C=CC(=O)N1c1cccc(-c2ccccc2)c1,nt,nt,nt,nt,0.02µM*,nt
COc1ccccc1/C=C1\SC(=S)N(N2C(=O)CCCC2=O)C1=O,?,nt,nt,4%,25µM*,nt
C[N+](C)(C)CCN[N@@+]1(C)CCCc2ccccc21,nt,nt,?,-6%[7.66 µM],-12%[13.5 µM],nt
Cc1ccc(S(=O)(=O)/N=S(\C)CC2CC2(Cl)Cl)cc1 (stereo not given),3%,-8,-12%,-4%,10µM*,-18
CCOc1ccc(NC(=S)Nc2cccnc2)cc1,6%[9.22 µM],nt,nt,-5%,?,nt
Cc1ccc(NC(=O)c2cc(NC(=O)C3CC=CCC3C(=O)O)ccc2N2CCOCC2)cc1Cl (stereo not given),3%,5,-8%,1%,1.8µM*,41
CC1(c2ccccc2)CC(C)(C)N2C(=O)C(=O)c3cccc1c32 (stereo not given),-20%[46 µM],nt,nt,2%,0.5µM*,nt
Cc1ccc(Cl)cc1N1CCN(C(=O)c2ccc(NC(=O)c3nsc4ccccc34)cc2)CC1,-3%[46 µM],nt,nt,nt,nt,nt
COc1ccc(C(=O)N(c2ccc(OC)cc2)S(=O)(=O)c2cccs2)cc1,-8%,nt,-12%,-4%,5µM*,28
Cn1ccnc1C[C@@](C)(O)c1ccccc1,nt,nt,-2%,-1%[7.66 µM],13%[13.5 µM],nt
CCOC(=O)CSc1nc(C)c2cc(OC)ccc2n1,12%,-7,?,1%,?,58
COc1cc(NC(=S)NC(=O)c2ccccc2C)ccc1NC(=O)c1cccs1,?,-7,?,3%,25µM*,?
O=[N+]([O-])c1cccc2ccc(/C=C/c3ccc(F)cc3)nc12,-11%,nt,-9%,-4%,?,-114*
C[C@@H](C(=O)Nc1nc2ccccc2s1)N1C(=O)C2CC=CCC2C1=O (stereo not given in full),nt,nt,nt,0%,23%,nt
COc1cc(C2C(=O)N(C3CCCCCC3)CC(=O)N2CCc2ccccc2)ccc1OC(C)C (stereo not given),0%[46 µM],nt,nt,nt,nt,nt
COc1ccc(-c2ccc3c(n2)CCCN3C[C@H](O)CN2CCCc3nc(-c4ccc(Br)cc4)ccc32)cc1,nt,nt,nt,nt,-14%[13.5 µM],nt
COc1ccc(OC)c(NC(=O)CN2C(=O)NC3(CCOc4ccccc43)C2=O)c1 (stereo not given),2%,-5,-4%,-4%,8%,-3
N#Cc1cccc(-c2nc(NCCN3CCOCC3)c3ccccc3n2)c1,?,nt,nt,nt,18µM*,nt
COCCn1c(C)cc(O)c(C(c2ccccc2)N2CCN(c3ccccc3)CC2)c1=O (stereo not given),-2%[46 µM],nt,nt,nt,nt,nt
COc1ccc(N/C(N)=N/c2nc(CSc3ccc(Cl)cc3)cc(=O)[nH]2)cc1,3%,3,-4%,2%,3%,-24
O=C1/C(=C/c2cccs2)NC(=S)N1C1CC1,2%,nt,16µM*,7%,?,-3
COc1cc(NC(=S)N2CCN(c3ccccn3)CC2)cc(OC)c1OC,nt,nt,nt,4%,?,nt
CCOC(=O)C1CCN(C(=O)CSc2n[nH]c(-c3ccccc3Cl)n2)CC1,6%[46 µM],nt,nt,nt,nt,nt
O=C(NC1CCCC1)c1cnc2n(c1=O)CCS2,7%,6,35µM*,-2%,?,-26
COc1ccc(Nc2ncnc3ccccc23)c(OC)c1,-13%,11,?,-7%,10µM*,8
SMILES,LMNA splice mod,IMPase inh,HPGD inh,Luc counter,ALDH1A1 inh,PNC assembly inh
O=C1N=C(N2CCOCC2)S/C1=C/c1cccs1,-1%,17,-14%,-5%,0%,-8
COCCCNS(=O)(=O)c1ccc(OC)c(Cl)c1Cl,-3%,5,-9%,0%,10µM*,21
O=S(=O)(c1ccc(NC(=S)NN=C2CCCCC2)cc1)N1CCOCC1,-14%[46 µM],nt,nt,-3%,14µM*,nt
O=C(c1ccco1)N1CCN(c2ncccn2)CC1,-1%,6,-12%,-4%,?,-21
COC(=O)N[C@H](CC(C)=O)c1ccccc1,-6%,nt,-8%,1%,5%,-99*
CCN(CC)S(=O)(=O)c1cccc(C(=O)c2c(C)cc3ccccn23)c1,?,nt,-18%,-1%,-16%,-94*
NC(N)=NCCC[C@H](NC(=O)CC1(CC(=O)N2CCN(C3c4ccccc4NC(=O)c4ccccc43)CC2)CCCC1)C(=O)NCCn1c(=O)n(-c2ccccc2)n(-c2ccccc2)c1=O (stereo not given in full),nt,nt,-5%,-3%,5%,nt
CC(C)N1CCc2c(sc(NC(=S)NC(=O)c3ccccc3)c2C#N)C1,-11%,12,?,0%,13µM*,?
Nc1cc(Cl)ccc1N1CCCCCC1,?,nt,nt,1%,18µM*,nt
COc1cc(C(=O)Nc2cc3c(cc2C)n(C)c(=O)c(=O)n3C)cc(OC)c1OC,nt,-4,nt,nt,nt,nt
CS(=O)(=O)N(CC(=O)Nc1ccc2c(c1)OCO2)c1ccc2c(c1)OCO2,-9%,8,-4%,14%,5%,18
O=C(CCNc1ccc(Cc2ccncc2)cc1)c1ccc([N+](=O)[O-])cc1,?,nt,nt,0%,0.11µM*,nt
O=C(COC(=O)c1cc([N+](=O)[O-])ccc1NCCO)c1ccccc1,-6%,-6,-19%,-3%,25µM*,-10
O=C(/C=C/c1ccco1)Nc1cc(Cl)ccc1C(=O)O,-21%,nt,32µM*,-1%,?,22
Cc1ccc(-n2sc3ccccc3c2=O)cc1S(=O)(=O)N1CCCCC1,?,5,1µM*,0%,2.2µM*,?
Oc1cccc(C=NCc2ccccc2)c1O,-6%,7,16µM*,3%,8.9µM*,-7
CCN(CC)CCCNC(=O)C1CCC(=O)N(c2ccc(OC)cc2)C1c1ccc(F)cc1 (stereo not given),-2%,0,-9%,0%,1%,62
CCc1ccccc1N/N=C(/C)c1c(O)cc(C)oc1=O,-10%[46 µM],nt,nt,0%,7.9µM*,nt
COc1ccc(C(OC(=O)c2ccco2)C(=O)NCc2ccco2)cc1 (stereo not given),8%,0,-7%,1%,-6%,?
